The OligoGym collection

molecular target: TSPYL2; assay: pooled miR-30 sensor sort-seq; sequence = guide strand; settings: shRNA
Further: reference of the scale not given here.

Question: ATTGTCTTCAGGATTCTCGTTG was tested. Which sensor-assay potency score (higher = more potent) did it give?
Answer: -0.109

Question: TTGTGGTCAGGATTCTCGCTGT was tested. Which sensor-assay potency score (higher = more potent) did it give?
Answer: -0.451

Question: With TCAATGTCTGAGATCTCGCTGA as the sequence, how does the sensor-assay potency score (higher = more potent) read?
Answer: 0.0217

Question: TTGATCAAAATTGAAATTCTGG was tested. Which sensor-assay potency score (higher = more potent) did it give?
Answer: 0.568

Question: How did the sensor-assay potency score (higher = more potent) turn out when ATGTCTGAGATCCTGTACCTGC was run?
Answer: -1.08

molecular target: TTC27; assay: as above; settings: shRNA

Question: For TTTAAGGACCTGAACATCTTTG, which sensor-assay potency score (higher = more potent) is on record?
Answer: -0.304

Question: TTGCTGAACCTTGATAGTCTTC was tested. Which sensor-assay potency score (higher = more potent) did it give?
Answer: -0.804

Question: For TTCTAGAGTCACACAGCGCTGA, which sensor-assay potency score (higher = more potent) is on record?
Answer: 0.0912

Question: For TACAGATGTATCTTTTACCAGC, which sensor-assay potency score (higher = more potent) is on record?
Answer: -0.789

Question: For TATCCAACTGATCTTTTGCTTT, which sensor-assay potency score (higher = more potent) is on record?
Answer: -0.994

Question: How did the sensor-assay potency score (higher = more potent) turn out when TACACACTCTTGAAACTCCTTA was run?
Answer: 0.361

Question: Which sensor-assay potency score (higher = more potent) does the source give for TTCTTTTGAAAATTAGTGCAGA here?
Answer: -0.195

Question: TACACTTGAGAGCTTCTTGTAA was tested. Which sensor-assay potency score (higher = more potent) did it give?
Answer: -0.514

Question: For TTTTTCTCCAGCTCTTGTCTAA, which sensor-assay potency score (higher = more potent) is on record?
Answer: -0.459

Question: How did the sensor-assay potency score (higher = more potent) turn out when TGAACCTTGATAGTCTTCCAAG was run?
Answer: -1.57

Question: TTACTTTTTGTTTTAATCGGAT was tested. Which sensor-assay potency score (higher = more potent) did it give?
Answer: -0.347

Question: For TTAAAAATCAATATCTTGCATT, which sensor-assay potency score (higher = more potent) is on record?
Answer: -0.512

molecular target: TTC7A; assay: as above; settings: shRNA

Question: Which sensor-assay potency score (higher = more potent) does the source give for TAGAGTACTGAGTGAGAAGTGG here?
Answer: -0.197

Question: With TTCATCTTGCTTGGACTTCAGG as the sequence, how does the sensor-assay potency score (higher = more potent) read?
Answer: -0.871

Question: Which sensor-assay potency score (higher = more potent) does the source give for TTTGATGACAAAAGCCTCCGAC here?
Answer: -0.154

Question: How did the sensor-assay potency score (higher = more potent) turn out when TGGCACTGGAGATCTGTCGGAC was run?
Answer: -0.75

Question: Which sensor-assay potency score (higher = more potent) does the source give for TTGTGGTCTTCTCCAATTCCTG here?
Answer: -1.59

Question: With TTTGGCTTCGCTCATCTTCGGC as the sequence, how does the sensor-assay potency score (higher = more potent) read?
Answer: -0.912

Question: Which sensor-assay potency score (higher = more potent) does the source give for TCTCCTTCAAACACTGCTCCAG here?
Answer: -0.633

Question: For TCTTGCTTGGACTTCAGGGTGG, which sensor-assay potency score (higher = more potent) is on record?
Answer: 0.115

Question: For TTCTGCAAGCTCACTGTCCGGT, which sensor-assay potency score (higher = more potent) is on record?
Answer: 0.427

Question: With TTCCTCGATGTTGTCCTTGGGG as the sequence, how does the sensor-assay potency score (higher = more potent) read?
Answer: -0.621

Question: Which sensor-assay potency score (higher = more potent) does the source give for TTGGCTTCGCTCATCTTCGGCT here?
Answer: -0.61

Question: TTCAGATGCCTCGACGTGCTGT was tested. Which sensor-assay potency score (higher = more potent) did it give?
Answer: -0.177

molecular target: TTLL3; assay: as above; settings: shRNA

Question: With TTTGCCTTTGGCCTTGACCTTC as the sequence, how does the sensor-assay potency score (higher = more potent) read?
Answer: -0.876

Question: TTGCACGCCAGCACAGAGCCGG was tested. Which sensor-assay potency score (higher = more potent) did it give?
Answer: -1.05

Question: How did the sensor-assay potency score (higher = more potent) turn out when TTTATTTGGTGTTGGATCCAGG was run?
Answer: -0.616

Question: For TACTTCTGCACCACCCACTTGC, which sensor-assay potency score (higher = more potent) is on record?
Answer: -0.25

Question: For TAAATCATCGAAGTCGAACAGC, which sensor-assay potency score (higher = more potent) is on record?
Answer: -0.665

Question: Which sensor-assay potency score (higher = more potent) does the source give for TTGGATTGTAAAGATCTTCTTC here?
Answer: 0.486

Question: For TAGCTGTCGCGGTAGAACCACA, which sensor-assay potency score (higher = more potent) is on record?
Answer: -1.71

Question: Which sensor-assay potency score (higher = more potent) does the source give for TAGGGTATGACTTCCACTCAGA here?
Answer: -0.0416

Question: With TTGACCTTCCGACAGGTGCTAG as the sequence, how does the sensor-assay potency score (higher = more potent) read?
Answer: -0.947

Question: Which sensor-assay potency score (higher = more potent) does the source give for TTCTGCACCACCCACTTGCCGT here?
Answer: -1.06

Question: ATCATCGAAGTCGAACAGCTGT was tested. Which sensor-assay potency score (higher = more potent) did it give?
Answer: -0.524
